Shown are actives, neighbours in structure and some others; about 15% of the full set was active somewhere.
ALOX12 inh: Primary qHTS assay for inhibitors of human arachidonate 12S-lipoxygenase (ALOX12): Round 2 | Polyunsaturated fatty acid lipoxygenase ALOX12 (Homo sapiens), P18054 | purified 12hLO, xylenol orange hydroperoxide absorbance | Potency, µM (highest dose often 108 µM), without a hit: at the top dose activity change, negative = inhibition, hits mostly inhibitors | 1.1% of 580,000 active | AID 1671190, 2021
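Purified human 12hLO (150 nM final) in 25 mM Hepes, 0.01% Triton X-100, pH 7.0 was preincubated 15 min at room temperature with compound. Then 40 uM arachidonic acid was added, 30 min. Hydroperoxide was read by Fe-XO absorbance ratio 573/405 nm.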
ELG1 repair inh: qHTS screen for small molecules that inhibit ELG1-dependent DNA repair in human embryonic kidney (HEK293T) cells expressing luciferase-tagged ELG1; HEK293T ELG1-luciferase reporter, luminescence, 16 h; DNA damage induced by 5-fluorouridine; Potency, µM (titrated, usually from 46.1 µM), for inactives: at the top dose activity change, negative = inhibition, usual class: inhibitors; 2.3% of 330,000 active; AID 504467, 2011; note: nearly all actives have a fitted effect of over 55% in size
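Quantitative HTS, concentration-response format. 2,000 cells/well co-treated with 5-fluorouridine and compound, 16 hr in 5% CO2 at 37 °C; ONE-Glo luminescence read after 30 min.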
TDP1 cell CPT: qHTS for Inhibitors of human tyrosyl-DNA phosphodiesterase 1 (TDP1): qHTS in cells in presence of CPT; chicken DT40 Tdp1-/-;hTDP1 cells + 20 nM CPT, ATP luminescence, 48 h; Potency, µM (titrated, usually from 46.2 µM), inactives show top-dose activity change, negative = growth inhibition, actives largely listed as inhibitors; 12% of 420,000 active; note: nearly all actives have a fitted effect of over 55% in size
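Chicken DT40 Tdp1-/- cells stably complemented with human TDP1 were seeded at 400 cells/well in medium containing 20 nM camptothecin, exposed to pin-transferred compounds, and grown at 37 °C for at least 48 hr. Viability was read as ATP luminescence.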
DT40 TDP1 no CPT: qHTS for Inhibitors of human tyrosyl-DNA phosphodiesterase 1 (TDP1): qHTS in cells in absence of CPT. DT40 Tdp1-/- hTDP1 cells, no CPT, ATP luminescence, 48 h. Potency, µM (titrated, usually from 46.2 µM), without a hit: top-dose activity change, negative = growth inhibition, most hits filed as inhibitors. 15% of 420,000 active. AID 686978, 2013; note: nearly all actives have a fitted effect of over 55% in size
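Stably hTDP1-transfected Tdp1-null chicken DT40 cells were treated with library compounds minus camptothecin and grown for at least 48 hr at 37 °C, after which cellular ATP was quantified by luminescence.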
VP16 counter: VP16 counterscreen qHTS for inhibitors of ROR gamma transcriptional activity | AID 2546, 2010 | Potency, µM (doses to about 53.6 µM), for the others: top-dose activity, negative = inhibition, usual class: inhibitors | 3.5% of 310,000 active | Drosophila S2 Gal4-VP16 UAS-luciferase, luminescence, 20 h;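 note: Gal4-VP16 expression switched on by copper sulfate through the metallothionein promoter; nearly all actives have a fitted effect of over 50% in size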
RORgamma inh: qHTS for inhibitors of ROR gamma transcriptional activity; Drosophila S2 Gal4-RORgamma UAS-luciferase reporter, 20 h; Potency, µM (top dose mostly 53.6 µM), for inactives: at the highest dose activity change, negative = inhibition, hits mostly inhibitors; AID 2551, 2010; 5.4% of 310,000 active; Nuclear receptor ROR-gamma (Mus musculus), P51450; note: nearly all actives have a fitted effect of over 60% in size
Target sequence (P51450 whole entry, looked up, the tested form may be a part): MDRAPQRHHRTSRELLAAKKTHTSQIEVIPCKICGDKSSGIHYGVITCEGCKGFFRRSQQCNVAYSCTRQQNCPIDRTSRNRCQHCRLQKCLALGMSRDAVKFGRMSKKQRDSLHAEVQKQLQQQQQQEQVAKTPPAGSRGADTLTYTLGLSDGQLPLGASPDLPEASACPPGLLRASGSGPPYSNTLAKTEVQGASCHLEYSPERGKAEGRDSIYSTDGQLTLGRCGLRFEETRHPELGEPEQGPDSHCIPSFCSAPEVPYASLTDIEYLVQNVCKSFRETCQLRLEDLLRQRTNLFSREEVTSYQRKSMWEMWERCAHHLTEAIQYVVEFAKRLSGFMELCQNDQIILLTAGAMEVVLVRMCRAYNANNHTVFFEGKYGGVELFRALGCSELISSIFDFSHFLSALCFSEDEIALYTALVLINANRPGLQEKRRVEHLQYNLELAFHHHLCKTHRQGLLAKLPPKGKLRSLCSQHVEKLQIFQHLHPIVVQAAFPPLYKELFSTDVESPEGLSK
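Drosophila Schneider cells stably carrying a metallothionein-driven Gal4 DBD–ROR gamma fusion and a UAS-Photinus luciferase reporter were exposed to compound for 1 hr, then induced with copper sulfate (700 uM final) for 20 hr at ambient temperature before luminescence reading.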
An asterisk follows results filed as active; ? = inconclusive; / = no result given; [ ] = remark or other dose. Calls come from the whole dose curve; as a rule, active = well fitted curve in the direction sought with a large enough effect; inconclusive = small, poorly fitted or top-dose-only effect, or another doubt; inactive = no such curve, though single readings can be large; an effect the other way counts as inactive or inconclusive. % is set by controls: 0 for no effect and ±100 for the full control effect; potency is the fitted concentration of half-maximal effect.

SMILES	ALOX12 inh	ELG1 repair inh	TDP1 cell CPT	DT40 TDP1 no CPT	VP16 counter	RORgamma inh
COc1ccccc1/C=C\C=N\NC(=O)c1ccco1	2%	?	9%	-1%	?	?
CCCn1c(=O)[nH]c(=O)c2c1nc(-c1ccc(O)cc1)n2CCOC	-75%	/	/	/	/	/
O=C(Nc1nc2ccccc2[nH]1)C1CCC1	0%	?	?	23µM*	?	?
Cc1cccc(-n2[nH]c3c4c(ccc3c2=O)C(=O)c2ccccc2C4=O)c1	-6%	-16%	21µM*	?	-5%	-27%
O=C1/C(=C\c2ccco2)NC(=S)N1c1ccccc1	16µM*	?	-13%	29µM*	1%	21%
CCOC(=O)c1ccc(NC(=S)N2CCN(CCN=CC3=C(O)CC(C)(C)CC3=O)CC2)cc1	0%	6%	13%	13%	?	13µM*
CCn1cc2nc(SCc3cccc(OC)c3)n(Cc3ccc(Cl)cc3)c(=O)c2n1	?	/	16µM*	13µM*	/	/
O=C(N/N=C(\Cc1ncc[nH]1)c1ccccc1)c1ccccc1	-2%	?	/	/	-9%[10 µM]	11µM*
CN1Cc2ccc(N3CCOCC3)nc2C(C)(C(=O)NCCCn2ccnc2)C1 (stereo not drawn)	14%[176 µM]	/	/	/	/	/
COc1ccc(-n2c(=O)c3c(C)c(C)sc3n(Cc3ccc(F)cc3)c2=O)c(OC)c1	-1%	?	3%	13µM*	-8%[10 µM]	11%
CN(Cc1nccs1)c1cc(C2CC(O)C2)ncn1 (stereo not drawn)	29%	/	/	/	/	/
O=C(Cc1ccccc1F)Nc1cccc(S(=O)(=O)N2CCCCC2)c1	0%	/	?	21µM*	/	/
O=C(CCC(=O)Nc1ccc(F)cc1)N/N=C/c1ccccc1O	1%	10%	?	?	-24%	14µM*
CNS(=O)(=O)c1cc2c3c(cccc3c1)C(=O)NC2=O	-10%	?	18µM*	23µM*	1%	17%
Cc1cccc(C2(c3cccc(C)c3)CC2C(=O)Nc2ccc([N+](=O)[O-])cc2O)c1 (stereo not drawn)	?	24%	8.2µM*	5.2µM*	11µM*	-104%
CCOC(=O)N1CCC(N2C(=O)c3ccccc3C2Nc2cc(OC)c(OC)c(OC)c2)CC1 (stereo not drawn)	-2%	?	?	?	2%	-5%
Cc1nn(-c2ccc(F)cc2)c(Oc2ccccc2F)c1CCC(=O)N(C)C(C)C	11%	/	/	/	/	/
Cc1nnc2ccc(SCC(=O)Nc3ccc(Cl)cc3Cl)nn12	5%	/	/	/	/	/
O=C(NC(=O)c1ccccc1)Nc1ccc(-n2nc(C(F)(F)F)cc2C(F)(F)F)cc1	5%	/	8%	1%	/	/
Cc1ccc(C)c(S(=O)(=O)N2CCCCC2CCNC(=O)C(=O)NC2CC2)c1 (stereo not drawn)	-2%	-13%	-21%	?	/	/
COc1ccc(NC(=O)c2cc(C3CCCCN3S(=O)(=O)c3cccs3)on2)c(C)c1 (stereo not drawn)	-6%	/	?	23µM*	/	/
N#C/C(=C\c1ccc(O)c(O)c1)C(=O)N1CCCC1	?	-22%	?	13µM*	-16%	?
CCOC(=O)c1c(NC(=S)Nc2ccc(OC)cc2)sc2c1CCC2	?	10%	-16%	-6%	-4%	?
COc1ccccc1C(=O)NCC(=O)NC1CCCc2ccccc21 (stereo not drawn)	-12%	-9%	?	?	-2%	-44%
O=C(CSCc1ccc(F)cc1Br)Nc1ccc2c(c1)OCCO2	0%	/	/	/	/	/
SMILES	ALOX12 inh	ELG1 repair inh	TDP1 cell CPT	DT40 TDP1 no CPT	VP16 counter	RORgamma inh
COc1ccc(/C=C(\C#N)C(=O)NCCc2ccccc2)cc1OCc1ccccc1	7%	?	?	16µM*	1%	?
COc1ccc(N(C)S(=O)(=O)c2cccc(C(=O)N3CCN(c4cccc(C)c4C)CC3)c2)cc1	49%	/	?	16µM*	/	/
O=C(Nc1ccc(F)cc1)c1ccc(Br)c(S(=O)(=O)N2CCOCC2)c1	-3%	15µM*	?	?	-5%	?
CC1C(=O)N(Cc2ccccc2F)c2ccccc2N1C(=O)c1c(F)cccc1F (stereo not drawn)	?	?	18µM*	18µM*	-2%	-8%
CN(c1ccccc1)S(=O)(=O)c1cccc(C(=O)N2CCN(c3ncccn3)CC2)c1	11%	/	/	/	/	/
CN(C)S(=O)(=O)N1CC=C(c2c[nH]c3ccccc23)CC1	18µM*	/	/	/	/	/
Cc1cc(Oc2ccccc2)nc(NCc2ccccc2)n1	15%	-21%	12µM*	21µM*	-9%	-14%
COc1ccc2sc(N(Cc3cccnc3)C(=O)C3CCCCC3)nc2c1	-6%	/	13µM*	23µM*	/	/
Fc1ccc(CSc2nc3ccccc3s2)cc1	18%	/	/	/	/	/
CCOc1ccccc1NC(=S)N1CCCc2ccccc21	-15%	-4%	-29%	9%	-5%	3%

Source: PubChem (National Center for Advancing Translational Sciences (NCATS))
